Data taken from paper PMC9911399, “Two distinct binding modes provide the RNA-binding protein RbFox with extraordinary sequence specificity”.
Positions count from the first letter of the chain named. The full ranking holds about 16,000 sequences; the median of “ka relative to ugcaugu” is about 0.096, and the highest 2% start at about 0.35. This excerpt belongs to a sample that is enriched for the highest values.

T1: RBFOX1 RRM RbFoxmut (Fox-RRM*) (Homo sapiens, UniProt Q9NWB1 109-208, R118D;E147R;N151S;E152T)
T1 sequence: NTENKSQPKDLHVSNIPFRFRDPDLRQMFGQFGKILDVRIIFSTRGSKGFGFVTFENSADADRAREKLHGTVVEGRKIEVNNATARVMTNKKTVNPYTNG

B1: GAGCACA (DNA:RNA)
RNA: GGGAGACCGGAAUUCAGAUUGUCCGAGCACAUUAAAUCCCGUCGUAGCCACCA
DNA 1: CAATCTGAATTCCGGTCTCCC
DNA 2: TGGTGGCTACGACGGGATT
B2: UGGCUAC (DNA:RNA)
RNA: B1 RNA with G25U, A26G, A29U, C30A, A31C
DNA 1: CAATCTGAATTCCGGTCTCCC
DNA 2: TGGTGGCTACGACGGGATT
B3: UGGCCCU (DNA:RNA)
RNA: B1 RNA with G25U, A26G, A29C, A31U
DNA 1: CAATCTGAATTCCGGTCTCCC
DNA 2: TGGTGGCTACGACGGGATT
B4: GUCUUGG (DNA:RNA)
RNA: B1 RNA with A26U, G27C, C28U, A29U, C30G, A31G
DNA 1: CAATCTGAATTCCGGTCTCCC
DNA 2: TGGTGGCTACGACGGGATT
B5: CGUCGUC (DNA:RNA)
RNA: B1 RNA with G25C, A26G, G27U, A29G, C30U, A31C
DNA 1: CAATCTGAATTCCGGTCTCCC
DNA 2: TGGTGGCTACGACGGGATT
B6: CGUCUUG (DNA:RNA)
RNA: B1 RNA with G25C, A26G, G27U, A29U, C30U, A31G
DNA 1: CAATCTGAATTCCGGTCTCCC
DNA 2: TGGTGGCTACGACGGGATT
B7: GGUCGUC (DNA:RNA)
RNA: B1 RNA with A26G, G27U, A29G, C30U, A31C
DNA 1: CAATCTGAATTCCGGTCTCCC
DNA 2: TGGTGGCTACGACGGGATT
B8: CACCGUC (DNA:RNA)
RNA: B1 RNA with G25C, G27C, A29G, C30U, A31C
DNA 1: CAATCTGAATTCCGGTCTCCC
DNA 2: TGGTGGCTACGACGGGATT
B9: GGUCUUG (DNA:RNA)
RNA: B1 RNA with A26G, G27U, A29U, C30U, A31G
DNA 1: CAATCTGAATTCCGGTCTCCC
DNA 2: TGGTGGCTACGACGGGATT
B10: ACCAGUC (DNA:RNA)
RNA: GGGAGACCGGAAUUCAGAUUGUCCACCAGUCUUAAAUCCCGUCGUAGCCACCA
DNA 1: CAATCTGAATTCCGGTCTCCC
DNA 2: TGGTGGCTACGACGGGATT
B11: GUUGGUC (DNA:RNA)
RNA: B10 RNA with A25G, C26U, C27U, A28G
DNA 1: CAATCTGAATTCCGGTCTCCC
DNA 2: TGGTGGCTACGACGGGATT
B12: GUCGGUC (DNA:RNA)
RNA: B10 RNA with A25G, C26U, A28G
DNA 1: CAATCTGAATTCCGGTCTCCC
DNA 2: TGGTGGCTACGACGGGATT
B13: GGAUUGG (DNA:RNA)
RNA: B1 RNA with A26G, G27A, C28U, A29U, C30G, A31G
DNA 1: CAATCTGAATTCCGGTCTCCC
DNA 2: TGGTGGCTACGACGGGATT
B14: AGUCUUG (DNA:RNA)
RNA: B10 RNA with C26G, C27U, A28C, G29U, C31G
DNA 1: CAATCTGAATTCCGGTCTCCC
DNA 2: TGGTGGCTACGACGGGATT
B15: AGUCGUC (DNA:RNA)
RNA: B10 RNA with C26G, C27U, A28C
DNA 1: CAATCTGAATTCCGGTCTCCC
DNA 2: TGGTGGCTACGACGGGATT
B16: AGAGUGG (DNA:RNA)
RNA: B10 RNA with C26G, C27A, A28G, G29U, U30G, C31G
DNA 1: CAATCTGAATTCCGGTCTCCC
DNA 2: TGGTGGCTACGACGGGATT
B17: UCUGGAG (DNA:RNA)
RNA: B10 RNA with A25U, C27U, A28G, U30A, C31G
DNA 1: CAATCTGAATTCCGGTCTCCC
DNA 2: TGGTGGCTACGACGGGATT
B18: AUGUAGG (DNA:RNA)
RNA: B1 RNA with G25A, A26U, C28U, C30G, A31G
DNA 1: CAATCTGAATTCCGGTCTCCC
DNA 2: TGGTGGCTACGACGGGATT
B19: AUCUCCA (DNA:RNA)
RNA: B10 RNA with C26U, A28U, G29C, U30C, C31A
DNA 1: CAATCTGAATTCCGGTCTCCC
DNA 2: TGGTGGCTACGACGGGATT
B20: GAUAAGU (DNA:RNA)
RNA: B1 RNA with G27U, C28A, C30G, A31U
DNA 1: CAATCTGAATTCCGGTCTCCC
DNA 2: TGGTGGCTACGACGGGATT
B21: GAAUACU (DNA:RNA)
RNA: B1 RNA with G27A, C28U, A31U
DNA 1: CAATCTGAATTCCGGTCTCCC
DNA 2: TGGTGGCTACGACGGGATT
B22: CCUCACA (DNA:RNA)
RNA: B1 RNA with G25C, A26C, G27U
DNA 1: CAATCTGAATTCCGGTCTCCC
DNA 2: TGGTGGCTACGACGGGATT
B23: GCUUGUC (DNA:RNA)
RNA: B10 RNA with A25G, C27U, A28U
DNA 1: CAATCTGAATTCCGGTCTCCC
DNA 2: TGGTGGCTACGACGGGATT
B24: GUUUGUC (DNA:RNA)
RNA: B10 RNA with A25G, C26U, C27U, A28U
DNA 1: CAATCTGAATTCCGGTCTCCC
DNA 2: TGGTGGCTACGACGGGATT
B25: GGAUUGA (DNA:RNA)
RNA: B1 RNA with A26G, G27A, C28U, A29U, C30G
DNA 1: CAATCTGAATTCCGGTCTCCC
DNA 2: TGGTGGCTACGACGGGATT
B26: GGCUUGC (DNA:RNA)
RNA: B10 RNA with A25G, C26G, A28U, G29U, U30G
DNA 1: CAATCTGAATTCCGGTCTCCC
DNA 2: TGGTGGCTACGACGGGATT
B27: GUCUUAA (DNA:RNA)
RNA: B1 RNA with A26U, G27C, C28U, A29U, C30A
DNA 1: CAATCTGAATTCCGGTCTCCC
DNA 2: TGGTGGCTACGACGGGATT
B28: GUCGUCU (DNA:RNA)
RNA: B1 RNA with A26U, G27C, C28G, A29U, A31U
DNA 1: CAATCTGAATTCCGGTCTCCC
DNA 2: TGGTGGCTACGACGGGATT
B29: GUCUUGU (DNA:RNA)
RNA: B10 RNA with A25G, C26U, A28U, G29U, U30G, C31U
DNA 1: CAATCTGAATTCCGGTCTCCC
DNA 2: TGGTGGCTACGACGGGATT
B30: GUCUUGC (DNA:RNA)
RNA: B10 RNA with A25G, C26U, A28U, G29U, U30G
DNA 1: CAATCTGAATTCCGGTCTCCC
DNA 2: TGGTGGCTACGACGGGATT
B31: GUCUUGA (DNA:RNA)
RNA: B1 RNA with A26U, G27C, C28U, A29U, C30G
DNA 1: CAATCTGAATTCCGGTCTCCC
DNA 2: TGGTGGCTACGACGGGATT

What follows are binders tested against T1, RBFOX1 RRM RbFoxmut (Fox-RRM*) (assay: EMSA; HiTS-Eq, 1 nM pool, 10 min; buffer printed only for the single-RNA assays: 10 mM Tris pH 7.5, 150 mM NaCl, 3.4 mM EDTA, 0.001% NP-40, 30 C). Settings: tags: His6 N-terminal (pET28a); label: 5' 32P.
Summary of the method: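 Purified RbFox RRM (wild type or mutant) was equilibrated for 10 min in 50 µL with 1 nM of a 5′-radiolabelled pool of RNA with 7 randomized nucleotides, its flanks annealed to DNA oligonucleotides, across increasing protein concentrations. Free RNA was separated by 8% native PAGE, excised, reverse-transcribed, PCR-barcoded and sequenced on an Illumina HiSeq 2500. Relative association constants came from read-count changes of each variant against the control reaction, normalised to the cognate motif.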

Q: With B1 as the binder, how does the binding signal read?
A: Its binding signal is 0.0821 KA relative to UGCAUGU.

Q: How did the binding signal turn out when B2 was run?
A: The binding signal was 0.0987 KA relative to UGCAUGU.

Q: How did the binding signal turn out when B3 was run?
A: The binding signal was 0.0838 KA relative to UGCAUGU.

Q: For B4, which binding signal is on record?
A: The binding signal was 0.403 KA relative to UGCAUGU.

Q: With B5 as the binder, how does the binding signal read?
A: The binding signal was 0.186 KA relative to UGCAUGU.

Q: B6 was tested. Which binding signal did it give?
A: The binding signal was 0.615 KA relative to UGCAUGU.

Q: How did the binding signal turn out when B7 was run?
A: The binding signal was 0.159 KA relative to UGCAUGU.

Q: Which binding signal does the source give for B8 here?
A: Its binding signal is 0.0639 KA relative to UGCAUGU.

Q: For B9, which binding signal is on record?
A: The binding signal was 0.368 KA relative to UGCAUGU.

Q: Which binding signal does the source give for B10 here?
A: The binding signal was 0.063 KA relative to UGCAUGU.

Q: B11 was tested. Which binding signal did it give?
A: Its binding signal is 0.164 KA relative to UGCAUGU.

Q: How did the binding signal turn out when B12 was run?
A: The binding signal was 0.171 KA relative to UGCAUGU.

Q: With B13 as the binder, how does the binding signal read?
A: Its binding signal is 0.219 KA relative to UGCAUGU.

Q: B14 was tested. Which binding signal did it give?
A: Its binding signal is 0.459 KA relative to UGCAUGU.

Q: Which binding signal does the source give for B15 here?
A: Its binding signal is 0.117 KA relative to UGCAUGU.

Q: Which binding signal does the source give for B16 here?
A: The binding signal was 0.107 KA relative to UGCAUGU.

Q: Which binding signal does the source give for B17 here?
A: The binding signal was 0.0838 KA relative to UGCAUGU.

Q: With B18 as the binder, how does the binding signal read?
A: The binding signal was 0.128 KA relative to UGCAUGU.

Q: Which binding signal does the source give for B19 here?
A: The binding signal was 0.0926 KA relative to UGCAUGU.

Q: B20 was tested. Which binding signal did it give?
A: The binding signal was 0.0905 KA relative to UGCAUGU.

Q: B21 was tested. Which binding signal did it give?
A: The binding signal was 0.0832 KA relative to UGCAUGU.

Q: For B22, which binding signal is on record?
A: Its binding signal is 0.108 KA relative to UGCAUGU.

Q: Which binding signal does the source give for B23 here?
A: The binding signal was 0.248 KA relative to UGCAUGU.

Q: With B24 as the binder, how does the binding signal read?
A: Its binding signal is 0.305 KA relative to UGCAUGU.

Q: How did the binding signal turn out when B25 was run?
A: Its binding signal is 0.278 KA relative to UGCAUGU.

Q: Which binding signal does the source give for B26 here?
A: Its binding signal is 0.199 KA relative to UGCAUGU.

Q: Which binding signal does the source give for B27 here?
A: Its binding signal is 0.0967 KA relative to UGCAUGU.

Q: B28 was tested. Which binding signal did it give?
A: Its binding signal is 0.0809 KA relative to UGCAUGU.

Q: With B29 as the binder, how does the binding signal read?
A: Its binding signal is 0.639 KA relative to UGCAUGU.

Q: With B30 as the binder, how does the binding signal read?
A: Its binding signal is 0.502 KA relative to UGCAUGU.

Q: How did the binding signal turn out when B31 was run?
A: The binding signal was 0.407 KA relative to UGCAUGU.
